# For some assays here: Results with a measured potency or affinity are listed apart. Active and inactive are the calls of the source.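 How the source made its calls, unless noted: active means hit in primary screen, with calcium signal over 5 SD above buffer well mean in both duplicates; inactive means the rest.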
# What was measured:
# [1] = test system: TRPC4 beta (transient receptor potential cation channel C4), mouse; experiment: activators of mouse TRPC4 channel, confirmation, cell-based, Fluo4 calcium, HEK293 TRPC4beta/mu-opioid, duplicates, 10 µM (AID 2426;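 active means fluorescence ratio normalized to control raised more than 50% in primary screen plus both repeat runs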;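 further: percent rise of integrated ratio over buffer wells lacking compound which define 0%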); settings: Fluo4 calcium fluorescence, at 10 µM; active compounds read high
# [2] = test system: transient receptor potential cation channel C4 beta (TRPC4), mouse; experiment: activators of mouse TRPC4 channel, confirmation, cell-based, second round, Fluo4, HEK293 TRPC4beta/mu-opioid, 1 µM (AID 2461;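 active means primary screen active and over 50% activation in each of two duplicate runs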;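 on activation: 0% = wells without test compound as baseline of integrated fluorescence ratio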); settings: Fluo4 calcium fluorescence, at 1 µM; active compounds read high
# [3] = test system: TRPC4 (transient receptor potential cation channel C4 beta), mouse; experiment: positive allosteric modulators of mouse TRPC4, confirmation, cell-based, second round, Fluo-4, HEK293 TRPC4beta/mu-opioid, 1 µM (AID 2554;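 active means primary screen hit whose fluorescence ratio, in both repeats, exceeds the weak agonist control mean by 3 SD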); settings: DAMGO EC20, Fluo-4 calcium flux, at 1 µM; active compounds read high
# [4] = test system: TRPC4 beta (transient receptor potential cation channel C4), mouse; experiment: positive allosteric modulators of mouse TRPC4, confirmation, cell-based, Fluo-4, HEK293 TRPC4beta/mu-opioid (AID 2555;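 active means primary screen hit whose calcium fluorescence ratio, in both repeats, exceeds the weak agonist control mean by 3 SD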); settings: DAMGO EC20, Fluo-4 calcium flux, at 10 µM; active compounds read high
# [5] = molecular target: Short transient receptor potential channel 4 (Mus musculus) (UniProt Q9QUQ5); experiment: inhibitors of mouse TRPC4 channel, confirmation, cell-based, Fluo4, HEK293 TRPC4beta/mu-opioid (AID 2636;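 active means calcium signal cut by more than 3 SD below the full-agonist control yet still positive, in both repeats and the earlier primary screen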); settings: DAMGO, Fluo4 calcium flux, at 10 µM; active compounds read high
# Chain of Short transient receptor potential channel 4 (Mus musculus) (Q9QUQ5 whole entry, looked up): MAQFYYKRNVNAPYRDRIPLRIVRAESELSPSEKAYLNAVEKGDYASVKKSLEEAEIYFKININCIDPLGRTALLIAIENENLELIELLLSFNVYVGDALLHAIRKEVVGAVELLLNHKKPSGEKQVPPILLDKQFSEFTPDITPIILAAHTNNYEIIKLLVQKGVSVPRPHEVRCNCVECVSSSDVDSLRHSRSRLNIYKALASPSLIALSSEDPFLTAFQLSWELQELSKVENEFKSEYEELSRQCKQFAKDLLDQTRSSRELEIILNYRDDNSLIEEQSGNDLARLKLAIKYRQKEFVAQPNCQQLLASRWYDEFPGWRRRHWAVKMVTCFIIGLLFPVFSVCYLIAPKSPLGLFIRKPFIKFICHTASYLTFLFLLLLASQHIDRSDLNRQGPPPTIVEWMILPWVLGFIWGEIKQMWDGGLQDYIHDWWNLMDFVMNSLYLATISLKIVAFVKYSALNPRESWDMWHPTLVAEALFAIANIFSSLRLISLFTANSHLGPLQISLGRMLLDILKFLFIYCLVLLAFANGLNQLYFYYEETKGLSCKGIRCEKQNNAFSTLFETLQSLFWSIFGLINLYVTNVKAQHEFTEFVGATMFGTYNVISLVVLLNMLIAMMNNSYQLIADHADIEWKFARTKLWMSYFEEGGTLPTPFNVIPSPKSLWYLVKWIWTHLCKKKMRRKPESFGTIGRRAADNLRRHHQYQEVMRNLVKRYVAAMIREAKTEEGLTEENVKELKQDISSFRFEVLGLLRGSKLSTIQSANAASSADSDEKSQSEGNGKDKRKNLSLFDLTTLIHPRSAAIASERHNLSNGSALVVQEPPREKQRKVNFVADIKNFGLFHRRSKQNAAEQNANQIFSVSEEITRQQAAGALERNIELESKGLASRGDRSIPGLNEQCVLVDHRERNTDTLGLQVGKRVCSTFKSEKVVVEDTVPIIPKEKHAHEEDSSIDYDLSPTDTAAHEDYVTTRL
# [6] = molecular target: Short transient receptor potential channel 4 (Mus musculus) (UniProt Q9QUQ5); experiment: inhibitors of mouse TRPC4 channel, confirmation, cell-based, second round, Fluo4, HEK293 TRPC4beta/mu-opioid, 1 µM (AID 2637;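 active means calcium signal ratio cut to more than 3 SD under the fully stimulated control mean yet still positive, in both repeats and the primary screen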); settings: Fluo4 calcium flux, DAMGO, at 1 µM; active compounds read high
# [7] = molecular target: Short transient receptor potential channel 4 (Mus musculus) (UniProt Q9QUQ5); experiment: TRPC4 positive allosteric modulators, dose response, cell-based, HEK293 TRPC4/mu-opioid, Fluo-4 calcium, EC20 DAMGO (AID 434941;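 active means earlier screen potentiator hit that boosts the TRPC4 ion channel at some dose, with a dose response; inactive means no potentiation, no dose response, or not a prior hit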;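 further: calcium entry triggered by an EC20 dose of DAMGO at the co-expressed mu-opioid receptor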)
# [8] = molecular target: Short transient receptor potential channel 4 (Mus musculus) (UniProt Q9QUQ5); experiment: mouse TRPC4 channel inhibitors, dose response, cell-based, HEK293 TRPC4/mu-opioid, Fluo-4 calcium (AID 434942;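 active means primary screen inhibitor hit that blocks the TRPC4 channel at some tested dose, yielding a dose curve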)
# [9] = molecular target: Short transient receptor potential channel 6 (Mus musculus) (UniProt Q61143); experiment: inhibition of mouse TRPC6 channel, confirmation, selectivity assay for TRPC4 inhibitor project, cell-based, HEK293, membrane potential dye, duplicate (AID 434948;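 active means active in primary screen and both duplicates, each dropping signal beyond three positive-control SD with fluorescence still positive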); settings: HEK293 TRPC6, membrane potential dye fluorescence, at 10 µM, stimulated with maximal-effect acetylcholine; active compounds read high
# Chain of Short transient receptor potential channel 6 (Mus musculus) (Q61143 whole entry, looked up): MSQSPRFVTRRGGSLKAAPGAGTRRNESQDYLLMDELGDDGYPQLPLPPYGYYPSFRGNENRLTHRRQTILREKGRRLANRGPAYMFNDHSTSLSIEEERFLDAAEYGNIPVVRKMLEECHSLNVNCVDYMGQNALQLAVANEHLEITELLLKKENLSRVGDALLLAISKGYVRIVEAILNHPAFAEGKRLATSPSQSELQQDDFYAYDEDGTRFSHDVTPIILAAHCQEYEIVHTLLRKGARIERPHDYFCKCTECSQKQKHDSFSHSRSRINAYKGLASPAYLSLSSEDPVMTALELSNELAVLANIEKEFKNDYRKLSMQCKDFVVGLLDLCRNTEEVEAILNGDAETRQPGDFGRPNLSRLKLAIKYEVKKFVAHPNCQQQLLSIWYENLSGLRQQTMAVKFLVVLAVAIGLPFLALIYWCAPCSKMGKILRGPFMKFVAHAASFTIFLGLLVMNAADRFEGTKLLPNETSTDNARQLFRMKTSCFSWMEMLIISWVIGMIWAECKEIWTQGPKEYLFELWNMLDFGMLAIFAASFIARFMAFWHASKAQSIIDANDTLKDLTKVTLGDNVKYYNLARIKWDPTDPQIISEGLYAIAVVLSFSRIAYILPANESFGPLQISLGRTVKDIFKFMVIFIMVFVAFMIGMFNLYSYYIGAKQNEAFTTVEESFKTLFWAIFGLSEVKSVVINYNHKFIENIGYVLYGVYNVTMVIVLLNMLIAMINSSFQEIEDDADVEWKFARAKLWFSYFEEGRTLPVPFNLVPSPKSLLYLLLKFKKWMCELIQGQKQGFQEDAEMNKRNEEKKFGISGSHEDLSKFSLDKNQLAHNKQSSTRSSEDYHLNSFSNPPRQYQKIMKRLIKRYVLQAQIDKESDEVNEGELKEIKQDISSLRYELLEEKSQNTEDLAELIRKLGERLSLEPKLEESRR
# [10] = molecular target: Short transient receptor potential channel 6 (Mus musculus) (UniProt Q61143); experiment: activation of mouse TRPC6 channel, confirmation, selectivity assay for TRPC4 activator project, cell-based, HEK293, membrane potential dye, duplicate (AID 434950;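 active means membrane potential signal rise above negative control mean plus 3 SD in both duplicates, also active in the earlier TRPC4 screen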;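 on activation: 0% = buffer only wells and 100% = acetylcholine maximal-effect wells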); settings: HEK293 TRPC6, membrane potential fluorescence, at 10 µM; active compounds read high
# [11] = molecular target: Short transient receptor potential channel 6 (Mus musculus) (UniProt Q61143); experiment: TRPC6 potentiation by TRPC4 potentiator hits, confirmation, selectivity assay for TRPC4 potentiator project, HEK293 cells, membrane potential dye, duplicate (AID 434952;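 active means compound raising the membrane signal above positive-control mean plus 3 SD in both repeats, and a primary screen hit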); settings: HEK293 TRPC6, membrane potential dye fluorescence, at 10 µM, maximal acetylcholine added after compound; active compounds read high
# [12] = molecular target: Short transient receptor potential channel 4 (Mus musculus) (UniProt Q9QUQ5); experiment: calcium flux activators in TRPC4/5HT1a cells, counter-screen for TRPC4 activator project, cell-based, second counter screen, HEK293 TRPC4/5HT1a, Fluo-4 (AID 434977;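 active means calcium signal rise above buffer-control mean plus 5 SD in both duplicates, and also a hit in the primary screen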;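 on activation: plate controls were assay buffer for no effect and maximal serotonin response for full effect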); settings: Fluo-4 calcium flux, at 10 µM; active compounds read high
# [13] = calcium flux inhibitors in TRPC4/5HT1a cells, confirmation, counter-screen for TRPC4 inhibitor project, cell-based, second counter screen, HEK293 TRPC4/5HT1a, Fluo-4 (AID 434978;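 active means primary screen active whose calcium signal fell more than 3 SD beyond the full-serotonin control mean in both duplicate plates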;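 further: serotonin given first at submaximal then at maximal dose after compound preincubation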); settings: Fluo-4 calcium flux, at 10 µM, serotonin added to trigger calcium flux; active compounds read high
# [14] = test system: TRPC4 (mouse), co-expressed with 5HT1a in HEK293; experiment: calcium flux potentiators in TRPC4/5HT1a cells, confirmation, counter-screen for TRPC4 potentiator project, cell-based, second counter screen, HEK293 TRPC4/5HT1a, Fluo-4 (AID 434979;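 active means signal rise over 3 SD above mean of control wells given weak agonist, in both repeats and first screen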); settings: Fluo-4 calcium flux, at 10 µM, serotonin added at its EC20 dose; active compounds read high
# [15] = calcium flux activation in mu-opioid HEK293 cells, confirmation, counter-screen for TRPC4 activator project, cell-based, HEK293 mu-opioid receptor line (AID 449723); settings: Fluo-4 calcium fluorescence, at 10 µM; active compounds read high;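 further: counter screen cells carry the mu-opioid receptor alone and lack TRPC4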
# [16] = calcium flux enhancement in mu-opioid HEK293 cells, confirmation, counter-screen for TRPC4 allosteric potentiator project, cell-based, HEK293 mu-opioid receptor line (AID 449724;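 active means calcium signal rise more than 3 SD above the low-dose agonist control mean, in both duplicate plates and the primary screen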); settings: Fluo-4 calcium flux, at 10 µM, compound added before EC20 DAMGO stimulus; active compounds read high
structure (smiles),measurement,setting,value
CCCCN1/C(=C/c2ccc3ccccc3[n+]2CC)Sc2ccccc21,activation,[1],412% (active)
same,outcome,[2],inactive
same,outcome,[3],inactive
same,outcome,[4],inactive
same,outcome,[5],inactive
same,outcome,[6],inactive
same,outcome,[7],inactive
same,outcome,[8],inactive
same,outcome,[9],inactive
same,outcome,[10],inactive
same,outcome,[11],inactive
same,activation,[12],154% (active)
same,outcome,[13],inactive
same,outcome,[14],inactive
same,activation,[15],271% (active)
same,outcome,[16],inactive
CN(C)C(CNC(=S)Nc1ccccc1Cl)c1cccnc1 (centres undefined),activation,[1],109% (active)
same,activation,[2],144% (active)
same,outcome,[3],inactive
same,outcome,[4],inactive
same,outcome,[5],inactive
same,outcome,[6],inactive
same,outcome,[7],inactive
same,outcome,[8],inactive
same,outcome,[9],inactive
same,outcome,[10],inactive
same,outcome,[11],inactive
same,outcome,[12],inactive
same,outcome,[13],inactive
same,outcome,[14],inactive
same,outcome,[15],inactive
same,outcome,[16],inactive
CN(C)c1ccc(C(CNC(=O)Cc2cccc3ccccc23)N(C)C)cc1 (centres undefined),activation,[1],102% (active)
same,outcome,[2],inactive
same,outcome,[3],inactive
same,outcome,[4],inactive
same,outcome,[5],inactive
same,outcome,[6],inactive
same,outcome,[7],inactive
same,outcome,[8],inactive
same,outcome,[9],inactive
same,outcome,[10],inactive
same,outcome,[11],inactive
same,outcome,[12],inactive
same,outcome,[13],inactive
same,outcome,[14],inactive
same,outcome,[15],inactive
same,outcome,[16],inactive
COC(=O)c1ccc(N2CCN(C)CC2)c(NC(=O)c2cccs2)c1,activation,[1],138% (active)
same,outcome,[2],inactive
same,outcome,[3],inactive
same,outcome,[4],inactive
same,outcome,[5],inactive
same,outcome,[6],inactive
same,outcome,[7],inactive
same,outcome,[8],inactive
same,outcome,[9],inactive
same,outcome,[10],inactive
same,outcome,[11],inactive
same,activation,[12],52.7% (active)
same,outcome,[13],inactive
same,outcome,[14],inactive
same,activation,[15],15.6% (active)
same,outcome,[16],inactive
CN(C)C(CNC(=O)c1ccc2nc[nH]c2c1)c1ccccc1 (centres undefined),activation,[1],145% (active)
same,outcome,[2],inactive
same,outcome,[3],inactive
same,outcome,[4],inactive
same,outcome,[5],inactive
same,outcome,[6],inactive
same,outcome,[7],inactive
same,outcome,[8],inactive
same,outcome,[9],inactive
same,outcome,[10],inactive
same,outcome,[11],inactive
same,outcome,[12],inactive
same,outcome,[13],inactive
same,outcome,[14],inactive
same,outcome,[15],inactive
same,outcome,[16],inactive
COc1cc(OC)cc(C(=O)NC(=S)NNC(=O)Cc2cccs2)c1,activation,[1],101% (active)
same,outcome,[2],inactive
same,outcome,[3],inactive
same,outcome,[4],inactive
same,outcome,[5],inactive
same,outcome,[6],inactive
same,outcome,[7],inactive
same,outcome,[8],inactive
same,outcome,[9],inactive
same,outcome,[10],inactive
same,outcome,[11],inactive
same,activation,[12],58.2% (active)
same,outcome,[13],inactive
same,outcome,[14],inactive
same,activation,[15],20.6% (active)
same,outcome,[16],inactive
Cn1c(N2CCN(C(=O)Nc3ccc(F)cc3)CC2)nc2ccccc21,activation,[1],51% (active)
same,outcome,[2],inactive
same,outcome,[3],inactive
same,outcome,[4],inactive
same,outcome,[5],inactive
same,outcome,[6],inactive
same,outcome,[7],inactive
same,outcome,[8],inactive
same,outcome,[9],inactive
same,outcome,[10],inactive
same,outcome,[11],inactive
same,activation,[12],22.1% (active)
same,outcome,[13],inactive
same,outcome,[14],inactive
same,outcome,[15],inactive
same,outcome,[16],inactive
Cc1ccc(CNC(=O)C2CCCN(Cc3cnn(-c4ccccc4)c3-n3cccc3)C2)cc1 (centres undefined),activation,[1],81% (active)
same,outcome,[2],inactive
same,outcome,[3],inactive
same,outcome,[4],inactive
same,outcome,[5],inactive
same,outcome,[6],inactive
same,outcome,[7],inactive
same,outcome,[8],inactive
same,outcome,[9],inactive
same,activation,[10],46% (active)
same,outcome,[11],inactive
same,outcome,[12],inactive
same,outcome,[13],inactive
same,outcome,[14],inactive
same,outcome,[15],inactive
same,outcome,[16],inactive
Cc1onc(-c2ccccc2Cl)c1C(=O)N1CCN(C/C=C/c2ccccc2)CC1,activation,[1],190% (active)
same,outcome,[2],inactive
same,outcome,[3],inactive
same,outcome,[4],inactive
same,outcome,[5],inactive
same,outcome,[6],inactive
same,outcome,[7],inactive
same,outcome,[8],inactive
same,outcome,[9],inactive
same,activation,[10],38.5% (active)
same,outcome,[11],inactive
same,outcome,[12],inactive
same,outcome,[13],inactive
same,outcome,[14],inactive
same,outcome,[15],inactive
same,outcome,[16],inactive
CC(=O)c1ccc(S(=O)(=O)NCc2ccc(C(=O)NCC(c3ccccc3)N(C)C)cc2)cc1 (centres undefined),activation,[1],127% (active)
same,activation,[2],99% (active)
same,outcome,[3],inactive
same,outcome,[4],inactive
same,outcome,[5],inactive
same,outcome,[6],inactive
same,outcome,[7],inactive
same,outcome,[8],inactive
same,outcome,[9],inactive
same,activation,[10],33% (active)
same,outcome,[11],inactive
same,outcome,[12],inactive
same,outcome,[13],inactive
same,outcome,[14],inactive
same,outcome,[15],inactive
same,outcome,[16],inactive
O=[N+]([O-])c1cc(C(F)(F)F)ccc1N1CCCNCC1,activation,[1],77% (active)
same,outcome,[2],inactive
same,potentiation,[3],21% (active)
same,potentiation,[4],26% (active)
same,outcome,[5],inactive
same,outcome,[6],inactive
same,outcome,[7],inactive
same,outcome,[8],inactive
same,outcome,[9],inactive
same,outcome,[10],inactive
same,outcome,[11],inactive
same,activation,[12],30.2% (active)
same,outcome,[13],inactive
same,potentiation,[14],30.6% (active)
same,outcome,[15],inactive
same,outcome,[16],inactive
COc1ccc(C(CNC(=O)c2ccc3c(c2)OCCO3)N(C)C)cc1 (centres undefined),activation,[1],153% (active)
same,activation,[2],123% (active)
same,outcome,[3],inactive
same,outcome,[4],inactive
same,outcome,[5],inactive
same,outcome,[6],inactive
same,outcome,[7],inactive
same,outcome,[8],inactive
same,outcome,[9],inactive
same,activation,[10],49% (active)
same,outcome,[11],inactive
same,outcome,[12],inactive
same,outcome,[13],inactive
same,outcome,[14],inactive
same,outcome,[15],inactive
same,outcome,[16],inactive
CCCN(CCC)CCCNC(=O)c1cc2c(-c3ccc(OC)c(OC)c3)nn(C)c2s1,activation,[1],97% (active)
same,activation,[2],78% (active)
same,outcome,[3],inactive
same,outcome,[4],inactive
same,outcome,[5],inactive
same,outcome,[6],inactive
same,outcome,[7],inactive
same,outcome,[8],inactive
same,outcome,[9],inactive
same,outcome,[10],inactive
same,outcome,[11],inactive
same,activation,[12],38.6% (active)
same,outcome,[13],inactive
same,outcome,[14],inactive
same,outcome,[15],inactive
same,outcome,[16],inactive
CC1CC(C)CN(CCCNC(=O)c2csc3c2CCCCC3)C1 (centres undefined),activation,[1],128% (active)
same,outcome,[2],inactive
same,outcome,[3],inactive
same,outcome,[4],inactive
same,outcome,[5],inactive
same,outcome,[6],inactive
same,outcome,[7],inactive
same,outcome,[8],inactive
same,outcome,[9],inactive
same,activation,[10],87.5% (active)
same,outcome,[11],inactive
same,activation,[12],7.01% (active)
same,outcome,[13],inactive
same,outcome,[14],inactive
same,outcome,[15],inactive
same,outcome,[16],inactive
